G9a block: qHTS Assay for Inhibitors of Histone Lysine Methyltransferase G9a. G9a H3K9 monomethylation, AlphaScreen, 2 h. actives 8.8% (n = 350,000). Histone-lysine N-methyltransferase EHMT2 (Homo sapiens), Q96KQ7. AID 504332, 2011. Potency, µM (titrated, usually from 102 µM), without a hit: at the highest dose activity, negative = inhibition, most hits filed as inhibitors; further: potency means the concentration at half of the fitted maximal effect; on the % scale 0 is the no-effect control and ±100 the full control effect; nearly all actives have a fitted effect of over 75% in size
Target sequence (Q96KQ7 913-1193 limits assumed): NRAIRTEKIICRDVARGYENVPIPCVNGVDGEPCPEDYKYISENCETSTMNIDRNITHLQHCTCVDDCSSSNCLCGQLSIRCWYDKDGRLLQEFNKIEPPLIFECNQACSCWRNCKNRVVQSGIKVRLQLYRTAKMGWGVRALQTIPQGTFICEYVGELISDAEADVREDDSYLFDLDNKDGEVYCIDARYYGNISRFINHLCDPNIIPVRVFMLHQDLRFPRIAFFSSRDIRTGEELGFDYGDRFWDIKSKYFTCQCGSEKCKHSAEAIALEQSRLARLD
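Methyltransferase reactions run at room temperature for 2 h (20 nM enzyme, 500 nM biotin-H3K9 peptide, 20 uM SAM) after a 15 min compound preincubation; product detected by AlphaScreen beads and anti-H3K9me1 antibody.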
BAZ2B block: qHTS Assay for Inhibitors of BAZ2B; Potency, µM (doses to about 114 µM), without a hit: at the top dose activity change, negative = inhibition, actives largely listed as inhibitors; AlphaScreen BAZ2B-H3K14Ac peptide displacement; actives 4.4% (n = 360,000); further: potency means the concentration at half of the fitted maximal effect; on the % scale 0 is the no-effect control and ±100 the full control effect; nearly all actives have a fitted effect of over 60% in size
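Inhibition is scored as reduced AlphaScreen emission. The BAZ2B/b-H3(5-23)K14Ac complex (50 nM each) in PBS pH 7.4, 0.01% Tween-20 meets compound (up to 110 uM) for 30 min at RT before bead addition.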
CtBP-E1A inh: qHTS Assay for Inhibitors of the CtBP/E1A Interaction; actives 0.49% (n = 340,000); activity change, % (test concentration not listed); CtBP / adenovirus E1A interaction (AlphaScreen); AlphaScreen GST-E1A/His-CtBP binding, 1536-well; active compounds read low; in the data active means activity change below about -65%; inconclusive means mostly about -30% to -63%; further: on the % scale 0 is the no-effect control and ±100 the full control effect
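Protein mix (5X: 125 nM each GST-E1A, His-CtBP) was incubated with pinned compound 2 h at 37 deg C in dark, in 50 mM Tris pH 8.0 buffer with 300 mM NaCl. Glutathione donor and nickel acceptor beads followed; AlphaScreen signal read after 1 h.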
JMJD2A Tudor inh: qHTS Assay for Inhibitors of JMJD2A-Tudor Domain; actives 4.4% (n = 390,000); Potency, µM (series often up to 114 µM), without a hit: top-dose activity change, negative = inhibition, hits mostly inhibitors; Lysine-specific demethylase 4A (Homo sapiens), O75164; AlphaScreen JMJD2A-Tudor / H3K4me3 peptide binding; further: potency means the concentration at half of the fitted maximal effect; on the % scale 0 is the no-effect control and ±100 the full control effect; nearly all actives have a fitted effect of over 50% in size
HP1b binding inh: HTS for Inhibitors of HP1-beta Chromodomain Interactions with Methylated Histone Tails; AlphaScreen HP1-beta / biotin-H3K9me3 peptide binding; Potency, µM (doses to about 114 µM), for inactives: top-dose activity change, negative = inhibition, usual class: inhibitors; AID 540317, 2011; Chromobox protein homolog 1 (Homo sapiens), P83916; actives 0.56% (n = 390,000); further: potency means the concentration at half of the fitted maximal effect; nearly all actives have a fitted effect of over 70% in size
Target sequence (P83916 whole entry, looked up): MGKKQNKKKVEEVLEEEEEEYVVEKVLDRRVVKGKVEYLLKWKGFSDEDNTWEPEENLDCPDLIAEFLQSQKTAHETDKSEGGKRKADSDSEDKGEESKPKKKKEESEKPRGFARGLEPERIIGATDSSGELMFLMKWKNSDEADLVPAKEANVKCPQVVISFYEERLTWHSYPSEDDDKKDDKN
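Compound inhibition of the preformed complex between 50 nM HP1-beta and 50 nM biotinylated H3K9me3 peptide was read by AlphaScreen. Buffer was PBS pH 7.4 with 0.01% Tween-20. Incubations ran 30 min at room temperature, with 10 ug/mL donor/acceptor beads.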
Six1-Eya2 blk: qHTS Assay for Inhibitors of the Six1/Eya2 Interaction | AlphaScreen GST-Six1/His-Eya2 binding, biochemical; active compounds read low | AID 651725, 2012 | actives 0.56% (n = 360,000) | activity change, % (test concentration not listed); in the data active means activity change below about -65%; inconclusive means mostly about -30% to -63%; further: on the % scale 0 is the no-effect control and ±100 the full control effect
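GST-Six1 + His-Eya2 (5X stock: 250/500 nM); Tris pH 8.0, 300 mM NaCl, 0.05% BSA, 0.02% Tween 20; GSH donor/Ni acceptor beads; 1 h 37 °C dark; AlphaScreen readout.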
An asterisk follows results filed as active; u = inconclusive; x = no result given; [ ] = dose if it differs, or a comment. An excerpt weighted towards active compounds, which were near 10% of everything screened. Unless noted, the call rests on the fitted dose curve; in most records, active means well fitted inhibition curve with a large enough effect; inconclusive means small, poorly fitted or top-dose-only effect; inactive means no such curve, though single readings can be large or run the other way.

SMILES | G9a block | BAZ2B block | CtBP-E1A inh | JMJD2A Tudor inh | HP1b binding inh | Six1-Eya2 blk
O=[N+]([O-])c1ccc(S(=O)(=O)Nc2ccc3c(c2)OCCO3)cc1 | 39.8µM* | u | x | u | -3.6% | 11.1
C=CC[C@H]1C=C[C@@H](C(C(=O)OC)C(=O)OC)CN1C(C)=O | x | x | -26.1 | u | u | -17.2
CCNC(=O)C1CCCN(C(=O)c2cccc(C(F)(F)F)c2)CC1 (stereo not given) | x | x | 0.1 | x | x | -5.8
COc1cc(CNc2ccc(O)cc2)cc(Br)c1OCc1ccccc1 | 25.1µM* | 39.8µM* | x | 44.7µM* | u | -2.1
COc1cc(OC)cc(C(=O)N2CC(=O)Nc3ccc(Cl)cc3C2c2ccccc2)c1 (stereo not given) | -30.6%[59 µM] | -8.0% | x | -11.3% | 12.6% | x
CC1CN(C2CCN(C(=O)c3ccccc3)CC2)CC(C)O1 (stereo not given) | 2.51µM* | 56.2µM* | -2.9 | 1.26µM* | u | 4.2
COc1ccc(CCNC(=O)c2nnn(CC(=O)Nc3ccc(C)cc3C)c2N)cc1OC | -10.5%[59 µM] | 79.4µM* | 1.7 | -28.6% | 39.8% | 1.5
C#CCOCCOCCOCCNc1nc(N2CCN(C(=O)C([C@@H](C)O)n3cc([C@@H](N)CCCCN)nn3)CC2)nc(N2CCN(C(=O)[C@H](CCCCN)n3cc([C@@H](N)[C@H](C)CC)nn3)CC2)n1 (stereo not given in full) | x | x | 8.1 | u | 87.9% | 15.3
COc1cc(OC)c(NC(=O)c2c(C)oc3nc(C)nc(N4CCOCC4)c23)cc1Cl | -1.0%[59 µM] | 7.9%[57.1 µM] | x | -2.6% | 36.3% | x
Cc1ccccc1CSc1nnc2[nH]c(=O)cc(-c3ccccc3)n12 | -46.8%[59 µM] | -1.2% | x | -9.7% | 4.6% | x
Cc1ccc(C)c(N2CCN(CCCNC(=O)Cn3c(-c4cccs4)cc4ccccc43)CC2)c1 | u | 35.5µM* | x | u | 16.3% | x
O=C(O)c1ccccc1Nc1ccc([N+](=O)[O-])cc1C(=O)O | 31.6µM* | u | -1.6 | 31.6µM* | -5.2% | 5.4
O=C(O)CCSc1ccccn1 | 14.1µM* | 0.9% | -1.4 | -16.0% | 16.7% | 4.7
CCC(CO)Oc1cc(NC(=O)c2ccccc2[N+](=O)[O-])c2ncn(C(C)C)c2c1 (stereo not given) | x | x | -0.1 | -22.8% | 38.1% | 1.4
Cc1cc(Cl)ccc1C(=O)C1CCCN(C(=O)c2ccc3ncccc3c2)C1 (stereo not given) | -2.4% | -24.4% | 0.0 | -0.3% | 39.8% | 17.5
COc1cc(OC)c(OC)cc1CCC(C)NCCC(c1ccccc1)c1ccccc1 (stereo not given) | -3.2%[2.33 µM] | 12.6µM* | x | 44.7µM* | u | u
O=C(O)c1cccc(Nc2ccc3nonc3c2[N+](=O)[O-])c1 | -2.2% | -19.6% | -7.2 | -17.0% | 21.5% | -5.5
N#C/C(=C\c1cn(CC(=O)O)c2ccccc12)C(=O)NCc1ccccc1 | 44.7µM* | -19.4% | -17.3 | u | 32.2% | 1.4
Cc1c(C(=O)OCC[N+]2(C)CCCCC2)oc2ccccc12 | 28.2µM* | -21.3% | -15.8 | -8.5% | -21.6% | 8.1
Cn1cccc1Cc1nnc(SCC(=O)NCc2ccc(F)cc2)n1-c1ccc(F)cc1 | 50.1µM* | u | -9.6 | -28.9% | 15.8% | -0.4
COc1ccc(CCN2CC(C(=O)NCCc3cnn(C)c3)CCC2=O)cc1 (stereo not given) | 23.2% | -5.3%[57.1 µM] | 2.0 | 20µM* | 21.9% | 5.5
CCN1CCN(c2ccc(S(=O)(=O)N3CCOCC3)cc2NC(=O)CC(C)C)CC1 | 0.5%[12.7 µM] | -23.0% | 3.4 | -9.8% | 43.6% | -1.3
O=C(CCCSc1ccccc1)Nc1nc(-c2ccccn2)cs1 | u | -0.6% | -17.7 | -26.8% | 15.8% | -0.1
CCOc1ccc(CCNC(=O)c2c(C)oc3ncnc(N4CCOCC4)c23)cc1 | -10.1%[59 µM] | 7.6%[57.1 µM] | x | -5.5% | 38.3% | x
Cc1cccc(-c2nc3c(c(SCC(=O)N4CCOCC4)n2)Cc2c(CO)cnc(C)c2O3)c1 | 44.7µM* | u | -23.5 | u | 36.6% | -15.1
COc1cc2nc(N3CCN(C(=O)OCc4ccccc4)[C@H](C(=O)NC(C)(C)C)C3)nc(N)c2cc1OC | 7.08µM* | -17.1% | -27.5 | -27.6% | 12.9% | -1.6
